Screening results: PubChem BioAssay, National Center for Advancing Translational Sciences (NCATS)
TDP1 cell noCPT: qHTS for Inhibitors of human tyrosyl-DNA phosphodiesterase 1 (TDP1): qHTS in cells in absence of CPT; DT40 Tdp1-/- hTDP1 cells, no CPT, ATP luminescence, 48 h; Potency, µM (highest dose often 46.2 µM), for the others: top-dose activity change, negative = growth inhibition, hits mostly inhibitors; 15% of 420,000 active; AID 686978, 2013; note: potency is the fitted concentration of half-maximal effect; nearly all actives have a fitted effect of over 55% in size
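Camptothecin absent (DMSO only). Human TDP1-complemented DT40 knockout cells, 400 cells/well, 37 °C for minimum 48 hr; ATP measured via CellTiter-Glo, 30 min dark incubation, luminescence.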
DT40 TDP1 CPT: DT40-hTDP1 cell growth loss with CPT. chicken DT40 Tdp1-/-;hTDP1 cells + 20 nM CPT, ATP luminescence, 48 h. Potency, µM (doses to about 46.2 µM), for the others: at the highest dose activity change, negative = growth inhibition, actives largely listed as inhibitors. 12% of 420,000 active. AID 686979; note: potency is the fitted concentration of half-maximal effect; nearly all actives have a fitted effect of over 55% in size
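Chicken DT40 Tdp1-/- cells stably complemented with human TDP1 were seeded at 400 cells/well in medium containing 20 nM camptothecin, exposed to pin-transferred compounds, and grown at 37 °C for at least 48 hr. Viability was read as ATP luminescence.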
HT1080NT lethal: kills 2HG-producing HT-1080-NT fibrosarcoma cells; HT-1080-NT fibrosarcoma viability, CellTiter-Glo ATP luminescence, 48 h; Potency, µM (top dose mostly 46.1 µM), inactives show at the highest dose activity, negative = less viability, hits mostly cytotoxic; 1.6% of 360,000 active;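 note: NT is the 2HG producing partner of a matched IDH1 knockdown line; potency is the fitted concentration of half-maximal effect; 0% = DMSO-treated cells and -100% = media-only wells without cells; nearly all actives have a fitted effect of over 55% in size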
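Viability by CellTiter-Glo luminescence after 48 h compound exposure at 37C of HT-1080-NT cells (750/well, RPMI, 5% FBS). % activity scaled between DMSO wells and medium-only wells, then curve-fitted and categorized by curve class.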
HT1080 IDH1KD tx: kills HT-1080 cells with IDH1 knockdown; Potency, µM (series often up to 46.1 µM), for the others: at the highest dose activity, negative = toxicity, most hits filed as cytotoxic; AID 686971; 2% of 360,000 active; HT-1080 IDH1 knockdown viability, ATP luminescence, 48 h;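 note: potency is the fitted concentration of half-maximal effect; 0% = DMSO wells and -100% = cell-free medium wells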
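Viability of IDH1-knockdown HT-1080 fibrosarcoma cells was assessed by CellTiter-Glo after 48 h at 37 °C with titrated compound; concentration-effect curves were classified by fit quality and response size.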
IL-1B inflam inh: blocks inflammasome-driven IL-1 beta release | AID 743279 | activity change, % at 57.5 µM | THP-1 LPS/ATP IL-1B secretion, AlphaLISA, 16 h; stronger effect = lower value | 4.7% of 360,000 active; in the data active = activity change below about -50%; inconclusive = mostly about -30% to -49%
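THP-1 cells pretreated 1 hr with compounds (up to 57.5 uM final), then stimulated with LPS (250 ng/mL final) plus ATP (1.25 mM final); secreted IL-1B measured by AlphaLISA after 16 hr, decreased signal indicating inhibition.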
* marks the source's active call; other numbers are inactive results; u = inconclusive; x = no result shown; [ ] = another dose, or the depositor's remark. Hits are enriched below; roughly 19% of the tested compounds scored in any of these assays. Unless noted, calls come from the whole dose curve; as a rule, active = well fitted curve in the direction sought with a large enough effect; inconclusive = small, poorly fitted or top-dose-only effect, or another doubt; inactive = no such curve, though single readings can be large; an effect the other way counts as inactive or inconclusive. Unless noted, % is set by controls: 0 for no effect and ±100 for the full control effect.

SMILES	TDP1 cell noCPT	DT40 TDP1 CPT	HT1080NT lethal	HT1080 IDH1KD tx	IL-1B inflam inh
COc1ccc(C(C)(O)c2nc(-c3ccccc3C)cs2)cc1 (centres undefined)	5.8µM*	6.5µM*	u	9.2µM*	65
CCn1c(SCC(=O)Nc2ccc(OC)cc2)nc2nc3c(cc2c1=O)CCCC3	23µM*	u	-13%	-15%	-83*
Cc1cc(Cl)ccc1C(=O)C1CCCN(C(=O)c2cncs2)C1 (centres undefined)	u	u	-6%	-7%	7
CCSc1cc(N2CCCC2)nc(-c2ccccc2Cl)n1	3%	4%	2%	-2%	14
CN(C)c1ccc(/C=C/c2ccnc3ccc(-c4ccccc4)cc23)cc1	14µM*	u	x	x	x
Cn1c(-[n+]2c(-c3ccccc3)cc(-c3ccccc3)cc2-c2ccccc2)nc2c([N+](=O)[O-])cccc21	18µM*	9.2µM*	u	u	-62*
N#CC(c1cccc(Cl)c1)c1ccc2c(C(F)(F)F)cc(C(F)(F)F)nc2n1 (centres undefined)	1.6µM*	1.5µM*	9.2µM*	u	-105*
COc1ccc(Nc2cc(C)nc3ccccc23)cc1	18µM*	u	-24%	11µM*	u
CCOc1ccc2nc(N/C(N)=N/S(=O)(=O)c3ccc(C)cc3)nc(C)c2c1	u	u	11%	17%	-21
O=S(=O)(Nc1nc(-c2ccccc2)cs1)c1cc(Cl)ccc1Cl	-5%	9%	-7%	-20%	24
CC(C)[C@H](NC(=O)c1cccc(S(=O)(=O)N2CCOCC2)c1)C(=O)Nc1nc2ccccc2s1	u	u	2%	-2%	-54*
O=C(NCc1ccc(F)cc1)C1CCCN(c2nc3ccsc3c(=O)s2)C1 (centres undefined)	-14%	-8%	-9%	-6%	1
COc1ccc(CNc2oc(-c3ccc(COc4ccc(Cl)cc4)o3)nc2C#N)cc1	u	-53%	x	x	x
COc1ccc(C(=O)CSc2nnc(CCc3ccccc3)n2-c2ccccc2)cc1	15µM*	16µM*	15%	3%	-17
CN(CC(=O)NCCCN1CCOCC1)S(=O)(=O)c1cc(Cl)ccc1Cl	-3%	7%	-2%	21%	6
COC(=O)COc1ccc(C(=O)Cn2c(NCCCO)nc3ccccc32)cc1	-7%	-4%	4%	3%	-93*
Cc1ccccc1Nc1c(-c2ccc(N3CCOCC3)cc2)nc2ncccn12	u	u	8%	5%	-29
CCOC(=O)N(NC(=O)C(O)(CC(C)C)CC(C)C)c1ccccc1	2%	u	2%	13%	-11
O=C(CSc1ccccc1)NNC(=O)c1ccncc1	-18%	-3%	13%	18%	29
S=C(NCc1ccccc1)C(=S)NCc1ccccc1	1%	5%	1%	0%	-14
CC(=O)NC(c1ccc(N(C)C)cc1)c1cc(Cl)c2cccnc2c1O (centres undefined)	6.5µM*	4.6µM*	u	u	61
CCCCCCCNC(=O)C1(CC2CC(c3cccc(Br)c3)=NO2)CCN(C(=O)Cc2ccc(F)cc2)CC1 (centres undefined)	16µM*	u	-5%	-3%	-59*
CCOC(=O)c1ccc(S(=O)(=O)N2CCC(C(=O)NCC3COc4ccccc4O3)CC2)cc1 (centres undefined)	23µM*	21µM*	-7%	-3%	-8
CCOC(=O)CN1C(=O)N[C@H](c2ccc(Br)cc2)C(C(C)=O)=C1C	u	u	11%	2%	-5
CCOC(=O)C1CCN(c2ncnc3c2c(-c2ccccc2)cn3-c2ccc(Cl)cc2)CC1	u	-9%	x	x	x
C#CCOCCOCCOCCNc1nc(N2CCN(C(=O)[C@H]([C@@H](C)CC)n3cc([C@@H](N)Cc4ccc(O)cc4)nn3)CC2)nc(N2CCN(C(=O)[C@H](Cc3cc4ccccc4[nH]3)n3cc([C@@H](N)CC(C)C)nn3)CC2)n1	u	23µM*	6%	5%	-17
O=C(Cn1c(-c2ccccc2)noc1=O)Nc1ccc(S(=O)(=O)N2CCOCC2)cc1	-6%	4%	5%	10%	-3
COc1ccc(NC(=O)c2cnc3sc(N4CCOCC4)nn3c2=O)c(OC)c1	3%	-15%	x	x	x
